The source of these data is PubChem BioAssay (NCATS).

A number with no mark means an inactive call. Calls of active or inactive are those of the source. Calls follow the shape of the dose curve; as a rule, active = well fitted inhibition curve with a large enough effect; inconclusive = small, poorly fitted or top-dose-only effect; inactive = flat fitted curve, though single readings scatter.
Potency is read from the fitted curve at half-maximal effect.

In the experiment the test system is Nanoluciferase (engineered Oplophorus gracilirostris luciferase). Description: Primary Nanoluciferase (NLuc) qHTS assay for identification of artifact compounds. (AID 1845222). The following applies: NLuc-conditioned medium, Nano-Glo luminescence, 5 min; series mostly up to 54.1 µM; activity, negative = inhibition: at the top concentration. From the text: PI: Alexander Tropsha Ph.D.
UNC Eshelman School of Pharmacy
University of North Carolina, Chapel Hill, North Carolina
Hits from high-throughput screening (HTS) of chemical libraries are often false positives due to their interference with the assay detection technology. In response to this problem, we generated the largest publicly available library of chemical liabilities and developed a free webtool to predict HTS artifacts, both of which are described herein. More specifically, we generated, curated, and integrated HTS datasets for thiol reactivity, redox activity, and luciferase (firefly and nano) activity. Using these curated datasets, we developed and validated several Quantitative Structure-Interference Relationship (QSIR) models to predict nuisance behavior. […] These models were employed for virtual profiling of the National Center for Advancing Translational Science's (NCATS) in-house library, and 256 compounds for each assay were selected for the experimental validation of nuisance behavior. The BA for these external predictions ranged from 58 to 78% for compounds within the applicability domains of the models. […] The models developed in this study, along with aggregation models previously developed by our group (SCAM Detective) were implemented in "Liability Predictor," an online tool which may be used as part of chemical library design or for triaging HTS hits. Both the models and the curated datasets are publicly available at https://liability.mml.unc.edu/.
SEQUENCE No. (e.g., 1, 2, 3, etc.); […] (e.g., Cells, Incubation, Reagent, etc.); VALUE; DESCRIPTION.
1; Reagent; 2 uL; Nanoluciferase media.
2; Compounds and control; 16 nL; Kalypsis pin tool (Wako USA) equipped with a 1536-well pin head.
4; Reagent; 2 uL; Luciferase enzyme.
6; Detection; Luminescence, ViewLux microplate reader.
NOTES (numbers refer to Sequence numbers above)
1. Medium was collected from the culture flasks of NLuc-expressing S16 cells (80% confluent) prior to cell plating, filtered through a 0.22um filter, and frozen at -20C prior to use. Media was diluted (1:55) and 2 uL was dispensed into all wells of a 1536-well assay plate (solid-bottom white plate; Greiner Bio One, Monroe, NC).
2. A Wako Pin-tool (Wako Automation, Richmond, VA) was used to transfer 16 nL of compounds (consisting of 7-plates in qHTS format, final concentration range 18.3 nM to 114 uM) or control Cilnidipine (final concentration range 623 nM to 80 uM).
3. 15 min. incubation at room temperature protected from light.
4. 2 uL of NLuc substrate (1:100 in Nano-Glo luciferase buffer; Nano-Glo luminescence assay, Promega, Madison, WI) was dispensed for a final assay volume of 4 uL.
5. Plates were centrifuged (121xg, 15 seconds) and incubated for 5 minutes.
6. Samples were read for luminescence on a ViewLux CCD imager (PerkinElmer). Data were normalized to no-enzyme (0% activity) and no-inhibitor (DMSO; 100%) controls and the resulting percent inhibition data were fitted to a 4-parameter Hill equation using NCATS in-house software.
`Clc1cccc(-c2nnnn2Cc2cccnc2)c1Cl`: the “activity, negative = inhibition” value is -8%.
On the same count and under the same terms, then `O=C(Nc1cn[nH]c1-c1nc2ccc(CN3CCOCC3)cc2[nH]1)NC1CC1`, with 4.89%.
In the case of `O=C(c1ccc(Nc2nccc(-c3cc4ccccc4s3)n2)cc1)N1CCC(N2CCCC2)CC1`, the “activity, negative = inhibition” value is -2.49%.
Same read-out and setting: then `CC(C)c1cc(C(=O)N2Cc3ccc(CN4CCN(C)CC4)cc3C2)c(O)cc1O`, with 2.65%; and `CCNC(=O)Nc1ccc2ncc(Nc3ccc(C)cc3)nc2n1`, with 3.93%; and `CC1COC2(CCN(c3nc(=O)c4cc(C(F)(F)F)cc([N+](=O)[O-])c4s3)CC2)O1` (stereo not given), with 0.105%.
The same measure, in the same setting: then `Nc1ccccc1NC(=O)c1ccc(CNc2nccc(-c3cccnc3)n2)cc1`, with -11.6%.
Same read-out and setting: then `COc1ccc(-n2nc(C(N)=O)c3c2C(=O)N(c2ccc(N4CCCCC4=O)cc2)CC3)cc1`, with 1.82%; and `COc1cccc2c(NCc3ccccc3)nc(-n3c(N)nc4ccccc43)nc12`, with 4.2%; and `Clc1ccc2ncc(-c3cccc(NC4CNC4)n3)n2c1`, with 3.63%.
As to `COc1cc2c(NC3CCN(C(C)C)CC3)nc(C3CCCCC3)nc2cc1OCCCN1CCCC1`, the “activity, negative = inhibition” value is -4.27%.
Still for that read-out and setting: then `CCCCOc1c(C(=O)c2c(F)cc(C)cc2F)cnc2n[nH]cc12`, with 0%; and `CCCCCCCCCC(=O)N[C@@H](Cc1c[nH]c2ccccc12)C(=O)N[C@H](CC(N)=O)C(=O)N[C@@H](CC(=O)O)C(=O)N[C@@H]1C(=O)NCC(=O)N[C@@H](CCCN)C(=O)N[C@@H](CC(=O)O)C(=O)N[C@H](C)C(=O)N[C@@H](CC(=O)O)C(=O)NCC(=O)N[C@H](CO)C(=O)N[C@@H]([C@@H](C)CC(=O)O)C(=O)N[C@@H](CC(=O)c2ccccc2N)C(=O)O[C@@H]1C`, with 3.72% [at 25.7 µM].
On the same count and under the same terms, to `CN(C)Cc1c(C(=O)NCCOc2ccc(C(=O)NO)cc2)oc2ccccc12` belongs 1.02%.
With `Nc1nc(NCCNc2ncc(-n3ccnc3)c(-c3ccc(Cl)cc3Cl)n2)ccc1[N+](=O)[O-]`, the Potency is 536 nM (active).
Take `CCc1c2c(nc3ccc(O)cc13)-c1cc3c(c(=O)n1C2)COC(=O)[C@]3(O)CC`: the “activity, negative = inhibition” value was -9.35%.
Still for that read-out and setting: to `Cc1cc(C(=O)N2CCN(c3cccc(Cl)c3)CC2)n(-c2ccccc2)n1` belongs -4.56%; to `COC(=O)Nc1nc2ccc(C(=O)c3ccc(F)cc3)cc2[nH]1`, 2.45%.
Regarding `Cc1cn2c(-c3cn[nH]c3)cnc2c(Nc2ccc(C(=O)N3CCNCC3)cc2F)n1`, the “activity, negative = inhibition” value was -0.833%.
The same measure, in the same setting: to `C=CC(=O)Nc1cccc(Oc2nc(Nc3ccc(N4CCN(C)CC4)cc3OC)ncc2Cl)c1` belongs -13.6%; to `CNC(=O)c1ccccc1Nc1nc(Nc2ccc(N3CCOCC3)cc2OC)ncc1Cl`, 0%.
On the same count and under the same terms, to `O=C(O)Cn1nnc(-c2cc(N3CCC(Oc4cc(F)ccc4Br)CC3)no2)n1` belongs -8.86%; to `c1ccc2c(CCNc3ccc(Nc4ccncc4)cc3)c[nH]c2c1`, 2.22%.
Still for that read-out and setting: to `c1nc2nc(Nc3ccc(N4CCOCC4)cc3)nc(NC3CCCCC3)c2[nH]1` belongs -1.73% [at 25.7 µM].
For the molecule `CC(C)(C)c1cc(NC(=O)Nc2ccc(-c3cn4c(n3)sc3cc(OCCN5CCOCC5)ccc34)cc2)no1`, the “activity, negative = inhibition” value was 0%.
For `COc1c(OCCCN2CCOCC2)ccc2c3n(c(=NC(=O)c4cnc(N)nc4)nc12)CCN3`, the activity, negative = inhibition was 0.183% [at 11.6 µM].
Still for that read-out and setting: then `CC1(C)CCC(c2ccc(Cl)cc2)=C(CN2CCN(c3ccc(C(=O)NS(=O)(=O)c4ccc(N[C@H](CCN5CCOCC5)CSc5ccccc5)c(S(=O)(=O)C(F)(F)F)c4)cc3)CC2)C1`, with -7.36%.
Same read-out and setting: then `O=C1CCC[C@@H]2[C@H]3CCC[N+]4([O-])CCC[C@@H](CN12)[C@@H]34` (stereo not given in full), with 0%.
Consider `O=C(O)CCCc1c[nH]c2ccccc12`, for which the “activity, negative = inhibition” value was -10.6%.
The same measure, in the same setting: then `Cc1cc(Nc2cc(CN3CCOCC3)c3nc(C)c(Cc4ccc(Cl)cc4F)n3n2)n[nH]1`, with 0.239%; and `CS(=O)(=O)N1CCN(Cc2cc3nc(-c4cccc5[nH]ncc45)nc(N4CCOCC4)c3s2)CC1`, with -6.02%.
For `CCS(=O)(=O)c1cccc(-c2cc(C(=O)NC3CCN(C)CC3)c(C)c3[nH]c4ncc(C)cc4c23)c1`, the “activity, negative = inhibition” value is 4.73%.
Same read-out and setting: then `COc1ccc(F)c(F)c1C(=O)c1cnc(NC2CCN(S(C)(=O)=O)CC2)nc1N`, with 3.01%.
Still for that read-out and setting: then `NC1(Cc2ccc(Cl)cc2)CCN(c2ncnc3[nH]ccc23)CC1`, with 2.76%.
Turning to `CC[C@@H]1C(=O)N(C)c2cnc(Nc3ccc(C(=O)NC4CCC(N5CCN(CC6CC6)CC5)CC4)cc3OC)nc2N1C(C)C` (stereo not given in full), the Potency result is “inactive”.
Consider `CS(=O)(=O)c1ccc(-c2cnc(N)c(C(=O)Nc3ccccc3)n2)cc1`, for which the “activity, negative = inhibition” value was -27.1%.
Same read-out and setting: then `Cc1cnc(Nc2ccc(F)cc2Cl)nc1-c1c[nH]c(C(=O)N[C@H](CO)c2cccc(Cl)c2)c1`, with 4.01%; and `COc1cc2c(Oc3ccc4[nH]c(C)cc4c3F)ncnc2cc1OCCCN1CCCC1`, with -2.92%.
On the same count and under the same terms, to `O=c1c2ccccc2nc2n1CCc1c-2[nH]c2ccccc12` belongs 0.359%; to `COc1cc(Nc2ncc(F)c(Nc3ccc4c(n3)N(COP(=O)(O)O)C(=O)C(C)(C)O4)n2)cc(OC)c1OC`, -5.71%.
